# HPGD inh: inhibitors of human 15-hydroxyprostaglandin dehydrogenase (HPGD) | P15428 | purified HPGD, NADH fluorescence kinetic, PGE2 substrate | Potency, µM, actives largely listed as inhibitors | hit rate 4.3% among 150,000 | AID 894; active = well fitted inhibition curve with a large enough effect, not every such curve was filed as active; inconclusive = small, poorly fitted or top-dose-only effect, or another doubt; inactive = no such curve, though single readings can be large or run the other way
#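 NADH formation kinetics: reaction with 30 uM PGE2 and 1 mM NAD+ (final), 20 nM enzyme, Tris-HCl pH 8 with Tween 20, after 15 min compound preincubation at room temperature. Fluorescence change, last versus first of five reads.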
# IMPase Li inh: membrane-permeable IMPase blocker, potentiated with lithium | Potency, µM (series often up to 59.4 µM), most hits filed as inhibitors | hit rate 0.35% among 210,000 | CHO-M1 cells, IP1 TR-FRET (IP-One), carbachol + lithium | AID 1457;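 note: IP1 builds up when IMPase is blocked and the TR-FRET signal falls; nearly all actives have a fitted effect of over 50% in size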
#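 IP1 accumulation measured by competitive TR-FRET in lysed CHO-M1 cells after 30 min compound exposure at 37C, with a small lithium addition to potentiate weak responses. Hill-equation AC50 from ratio and donor-channel data.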
# IMPase inh: IMPase inhibition in cells | P97697 | CHO-M1 cells, IP1 accumulation, HTRF TR-FRET ratio | inhibition (IP1 accumulation), % at 46.1 µM | 120,000 tested, under 10 active | AID 901; active = well fitted curve in the direction sought with a large enough effect in the signal ratio, not every such curve was filed as active; inconclusive = small, poorly fitted or top-dose-only effect, or a change in a side signal; inactive = no such curve, though single readings can be large or run the other way; the % refers to the signal ratio;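 note: cells stimulated with carbachol in lithium chloride buffer; higher means more IMPase inhibition seen as more IP1 and lower FRET ratio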
# Target sequence (P97697 whole entry, looked up): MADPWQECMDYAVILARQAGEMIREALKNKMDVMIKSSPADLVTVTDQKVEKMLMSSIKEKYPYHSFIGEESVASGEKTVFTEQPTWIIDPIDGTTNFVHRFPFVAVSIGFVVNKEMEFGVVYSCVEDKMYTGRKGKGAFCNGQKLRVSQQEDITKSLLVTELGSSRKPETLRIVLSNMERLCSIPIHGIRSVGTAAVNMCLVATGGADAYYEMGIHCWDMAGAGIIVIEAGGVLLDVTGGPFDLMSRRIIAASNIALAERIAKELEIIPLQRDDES
#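 Measured: the HTRF emission ratio (665/620 nm) plus the 620 nm donor channel, each fitted to the Hill equation to give AC50. Cells were CHO-M1 given compounds up to 46 uM and a 30 min carbachol stimulation at 37C.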
# ALDH1A1 block: blocks purified human ALDH1A1 activity | P00352 | Purified ALDH1A1, NADH fluorescence, propionaldehyde substrate | Potency, µM (top dose mostly 75.3 µM), actives largely listed as inhibitors | hit rate 7.3% among 220,000; active = well fitted inhibition curve with a large enough effect, not every such curve was filed as active; inconclusive = small, poorly fitted or top-dose-only effect, or another doubt; inactive = no such curve, though single readings can be large or run the other way
# Target sequence (P00352 whole entry, looked up): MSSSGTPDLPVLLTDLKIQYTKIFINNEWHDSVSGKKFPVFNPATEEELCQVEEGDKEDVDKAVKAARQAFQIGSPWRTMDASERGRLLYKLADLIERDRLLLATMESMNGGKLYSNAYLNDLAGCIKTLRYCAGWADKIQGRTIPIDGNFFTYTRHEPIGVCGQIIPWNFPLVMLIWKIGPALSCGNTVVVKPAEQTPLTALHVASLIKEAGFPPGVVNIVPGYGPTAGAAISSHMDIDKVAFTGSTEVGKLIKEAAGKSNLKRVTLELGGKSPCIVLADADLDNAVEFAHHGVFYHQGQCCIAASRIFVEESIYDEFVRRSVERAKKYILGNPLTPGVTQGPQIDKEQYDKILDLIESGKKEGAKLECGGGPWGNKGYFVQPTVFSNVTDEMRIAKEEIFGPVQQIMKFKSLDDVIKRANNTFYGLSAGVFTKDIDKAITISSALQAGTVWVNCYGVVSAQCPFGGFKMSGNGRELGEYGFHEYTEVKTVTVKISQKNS
# PNC assembly inh: blocks assembly of the perinucleolar compartment; hit rate 3.1% among 140,000; activity change (PNC), negative = inhibition, % at 10 µM; AID 2417; PC3M PTB-GFP, PNC prevalence imaging, 16 h; stronger effect = lower value;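 active = readout at or below -70, meaning at least 70% loss of cells showing the perinucleolar compartment, a nuclear body marking cancer cells; inconclusive = readout between -30 and a set limit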
#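 Compounds are pinned in duplicate onto adhered PC3M cells stably expressing GFP-tagged PTB and incubated 16 h at 37 C. Cells are then fixed, nuclei stained with Hoechst, and PNC-positive cells counted.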
# NPSR antag: blocks cAMP signaling of the human neuropeptide S receptor; Q6W5P4; CHO-NPSR cells, cAMP TR-FRET, antagonist mode; Potency, µM (titrated, usually from 38.3 µM), hits mostly inhibitors; hit rate 1% among 220,000; note: nearly all actives have a fitted effect of over 50% in size
# Hits are given with their value; n = inactive; u = inconclusive; x = no result shown; [ ] = another dose, or the depositor's remark. Shown are actives, neighbours in structure and some others; about 11% of the full set was active somewhere. Unless noted, calls come from the whole dose curve; as a rule, active = well fitted curve in the direction sought with a large enough effect; inconclusive = small, poorly fitted or top-dose-only effect, or another doubt; inactive = no such curve, though single readings can be large; an effect the other way counts as inactive or inconclusive.
SMILES,HPGD inh,IMPase Li inh,IMPase inh,ALDH1A1 block,PNC assembly inh,NPSR antag
COc1ccc(-c2ccc(S(=O)(=O)NCC3CCCO3)cc2)cc1 (stereo not drawn),u,n,x,u,n,n
CCOc1ccc(NC(=O)CCC(=O)NNC(=O)Nc2ccc(Cl)cc2)cc1,x,n,x,n,x,n
CCOc1ncccc1C(=O)Nc1ccc(Cl)c(S(=O)(=O)N2CCCC2)c1,x,n,x,4.47µM,x,n
COc1ccccc1-c1cc(=O)c2cccc(OC)c2o1,u,n,x,u,x,x
Cc1ncc(CC(=O)n2cc(C(=O)c3cc(F)ccc3O)cn2)s1,n,n,n,7.9µM,n,n
CCCCN1C(=O)/C(=C/C=C2/CC(C)(C)CN2C)SC1=S,n,n,x,6.3µM,n,n
O=C(NC(=S)Nc1ccccc1N1CCOCC1)c1ccc(-c2ccccc2F)o1,x,x,x,x,x,n
N#C/C(=C\c1ccc(N2CCCCC2)o1)C(=O)Nc1cccc(Br)c1,n,n,x,u,-108.4,n
COc1cccc(N2C(=O)CC(N3CCC(C(N)=O)(N4CCCCC4)CC3)C2=O)c1 (stereo not drawn),n,n,n,10µM,n,n
Cc1cccc(NC(=O)CC(C)(C)C)c1,15.8µM,n,n,n,u,n
COc1ccc2c(C(=O)CN3CCSCC3)c[nH]c2c1,x,x,x,28.2µM,x,n
Cc1ccc(C(=O)OCC(=O)Nc2sc3c(c2C#N)CCC3)cc1,n,n,x,25µM,n,n
O=C(c1ccncc1)N1CCN(C(=O)c2cccs2)CC1,n,n,n,n,n,n
COc1ccc(C(=O)Nc2ccccc2N2CCOCC2)cc1[N+](=O)[O-],n,n,x,u,n,n
CCOc1ccc(NC(=O)C(c2ccccn2)N(C(=O)CCl)c2ccc(OCC)cc2)cc1 (stereo not drawn),n,n,n,8.9µM,n,n
Cc1ccc(S(=O)(=O)NCC23C=CC(O2)C2C(=O)N(c4ccccc4)C(=O)C23)cc1 (stereo not drawn),u,n,n,3.5µM,n,n
COc1cc(C2C(C(=O)c3ccc(C)o3)=C(O)C(=O)N2c2cc(C)on2)cc(OC)c1OC (stereo not drawn),n,n,n,u,n,n
Cc1ccc2nc(SC(C)C(=O)Nc3cccc([N+](=O)[O-])c3)[nH]c2c1 (stereo not drawn),u,n,x,n,-84,n
O=C(NCC1CCCO1)c1cc(-c2ccc(Cl)cc2Cl)on1 (stereo not drawn),8.91µM,n,n,u,n,n
O=C(NCCSc1c[nH]c2ccccc12)c1ccc(Br)o1,7.1µM,n,n,n,-119,n
COCCN1C(=O)/C(=C/c2ccc(N3CCCC3)cc2)SC1=S,x,n,x,n,x,n
O=C(c1nc(-c2ccccc2)n(-c2ccccc2)n1)N1CCCCCC1,n,n,n,8.91µM,n,n
O=C(O)CCSCC(=O)c1ccc2c(c1)OCCO2,n,n,n,15µM,n,n[7.67 µM]
CCc1ccc(N(C(=O)c2csnn2)C(C(=O)NC(C)(C)CC)c2cccnc2)cc1 (stereo not drawn),x,n,x,u,x,n
CC(=O)c1ccc(NC(=O)c2ccc3nc(-c4ccco4)c(-c4ccco4)nc3c2)cc1,u,n,n,3.2µM,n,n
SMILES,HPGD inh,IMPase Li inh,IMPase inh,ALDH1A1 block,PNC assembly inh,NPSR antag
CCOC(=O)/C(C#N)=C/c1ccc(OCC(=O)Nc2ccc(OC)cc2)c(OC)c1,n,n,n,5.01µM,n,n
CCn1c(=O)cc(SCC(=O)N(C)Cc2ccccc2)c2ccccc21,n,n,n,u,n,n
COc1ccc(CCNC(=O)c2cc(-c3cc(C)c(C)cc3O)n[nH]2)cc1OC,n,n,n,n,n,n
O=C(NC(=S)NCCO)c1sc2ccccc2c1Cl,x,n,x,u,x,n
CN(C)CCN1C(=O)C(=O)/C(=C(/O)c2ccc3c(c2)OCCO3)C1c1ccccn1 (stereo not drawn),x,x,x,x,x,n
COc1cc(Cl)c(S(=O)(=O)N2CCCC2)cc1Cl,x,n,x,n,x,n
COc1cc(C2C(C(=O)c3ccc(C)o3)=C(O)C(=O)N2c2cc(C)on2)ccc1O (stereo not drawn),n,n,n,n,u,n
Cc1occc1C(=O)Nc1cccc(C(=O)NCc2ccccc2)c1,22.4µM,n,n,u,n,n
CN(CC(=O)Nc1ccc(S(=O)(=O)N2CCCC2)cc1)Cc1cccc(Cl)c1Cl,n,n,x,u,n,n
COc1cccc2cc(C(=O)C3=C(O)C(=O)N(Cc4ccco4)C3c3cccnc3)oc12 (stereo not drawn),n,10µM,u,5.6µM,n,7.9µM
Cc1nc(N)sc1-c1csc(Nc2ccccc2)n1,n,n,n,18µM,n,n
CS(=O)(=O)c1ccc2nc(NC(=O)Oc3ccccc3)sc2c1,n,u,n,3.2µM,n,n
S=C(Nc1ccc2nsnc2c1)N1CCCCC1,n,n,x,u,n,n
Clc1ccccc1-c1nnc2sc(-c3ccncc3)nn12,n,n,n,n,n,n
CCC(NC(=O)c1ccccc1NC(=O)c1ccccc1)C(=O)O (stereo not drawn),n,n,n,n,u,n
COc1ccccc1N(CC(=O)NCCc1ccccc1)S(C)(=O)=O,n,x,n,u,u,n
O=C(Nc1cc(S(=O)(=O)N2CCCCC2)ccc1N1CCOCC1)c1cc(=O)[nH]c2ccccc12,x,x,x,x,x,n
C[C@H]1[C@H](C)CC[C@]2(C(=O)O)CC[C@]3(C)C(=CC[C@@H]4[C@@]5(C)C[C@@H](O)[C@H](O)C(C)(C)[C@@H]5CC[C@]43C)[C@H]12,n,n,x,n,n,n
Cn1c(=O)c2c(nc(CN3CCN(C(=O)c4ccco4)CC3)n2Cc2ccccc2F)n(C)c1=O,n,n,n,13µM,n,n
CCCCc1ccc(NC(=O)C(C)CC)cc1 (stereo not drawn),x,n,x,n,x,n
CC(C)(C)NCC(O)CON=C1c2ccccc2-c2ccccc21 (stereo not drawn),x,n,x,n,x,n
Cc1ccccc1-n1nnnc1SCC(=O)c1c(N)n(C)c(=O)n(C)c1=O,x,x,x,0.355µM,x,n
O=C(Nc1ccc([N+](=O)[O-])cc1)Nc1nc(-c2ccc(Cl)s2)cs1,n,n,x,u,n,6.3µM
Fc1ccc(N2N=C(c3cccs3)CC2c2ccccc2)cc1 (stereo not drawn),x,10µM,x,u,x,n
CCCn1c(SCC(=O)c2cc(C)ccc2C)n[nH]c1=O,n,n,n,n,n,n
SMILES,HPGD inh,IMPase Li inh,IMPase inh,ALDH1A1 block,PNC assembly inh,NPSR antag
CCN(CC)S(=O)(=O)c1cc(NC(=O)CN2C(=O)NC3(CCCc4ccccc43)C2=O)ccc1C (stereo not drawn),n,n,x,n,n,n
COc1cc(NC(=O)C/C(C)=N/NC(=O)c2cccs2)c(OC)cc1Cl,x,n,x,n,x,n
O=C(CSCCO)Nc1ccccc1,n,n,n,n,n,n
Cc1cc(NC(=O)CSc2nnc(Cn3c(=O)sc4ccccc43)n2-c2ccccc2C)no1,n,n,n,n,n,n
COc1ccc(-n2c(Cc3cccn3C)nnc2SCC(=O)Nc2ccc3c(c2)OCCO3)cc1,n,n,n,1µM,n,n
CCOC(=O)c1ccc(N=CC2=C(O)CC(C)(C)CC2=O)cc1,u,n,n,u,n,n
Oc1ccc(Br)cc1-c1cc(-c2ccco2)[nH]n1,u,n,n,n,n,u
Cc1ccc(Nc2nc3ccccc3s2)c(C)c1,n,n,x,n,n,n
CCn1cc(CNc2nc3nonc3nc2N2CCCCC2)cn1,x,n,x,n,x,n
O=C(N/N=C/c1cn(CC(=O)N2CCOCC2)c2ccccc12)c1cccnc1,x,x,x,x,x,n

# Screening results as filed in PubChem.
